Assay results reported in PubChem BioAssay (NCATS).
Results filed as inconclusive are left out. Calls of active or inactive are those of the source. The call rests on the fitted dose curve; in most records, active means well fitted inhibition curve with a large enough effect; inconclusive means small, poorly fitted or top-dose-only effect; inactive means flat fitted curve, though single readings scatter.

How the values were obtained:
Assay in all cases: qHTS profiling for inhibitors of Plasmodium falciparum proliferation (AID 504749); further: nearly all actives have a fitted effect of over 60% in size
Conditions in all cases: P. falciparum in erythrocytes, SYBR Green DNA, 72 h; series mostly up to 28.7 µM
AA1029 = tested on: AA1029
Procedure, shortened: (§1)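 In a 72 h erythrocytic culture (37 C, humidified, 5% CO2) at 2.5% hematocrit and 0.3% starting parasitemia, compounds were tested; SYBR Green I in detergent lysis buffer stained parasite DNA overnight.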

ATS95 = tested on: ATS95
Procedure, shortened: as §1

C2A = tested on: C2A
Procedure, shortened: as §1

CP211 = tested on: CP211
Procedure, shortened: as §1

CP217 = tested on: CP217
Procedure, shortened: as §1

CP250 = tested on: CP250
Procedure, shortened: as §1

CP252 = tested on: CP252
Procedure, shortened: as §1

CP256 = tested on: CP256
Procedure, shortened: as §1

CP269 = tested on: CP269
Procedure, shortened: as §1

CP325 = tested on: CP325
Procedure, shortened: as §1

CP329 = tested on: CP329
Procedure, shortened: as §1

DIV17 = tested on: DIV17
Procedure, shortened: as §1

ECU = tested on: ECU
Procedure, shortened: as §1

FAB9 = tested on: FAB9
Procedure, shortened: as §1

N140 = tested on: N140
Procedure, shortened: as §1

P93_24 = tested on: P93_24
Procedure, shortened: as §1

PAD = tested on: PAD
Procedure, shortened: as §1

PC15 = tested on: PC15
Procedure, shortened: as §1

PC26 = tested on: PC26
Procedure, shortened: as §1

SC27B = tested on: SC27B
Procedure, shortened: as §1

Measured: Potency

CC1(C)[C@@H]2CC[C@]1(C)[C@@H](OC(=O)CSC#N)C2
inactive: all assays above

COc1cccc2c1C(=O)c1c(O)c3c(c(O)c1C2=O)C[C@](O)(C(=O)CO)C[C@@H]3O[C@H]1C[C@H](N)[C@@H](O)[C@H](C)O1
inactive: all assays above

CC(C)(C)NC[C@@H](O)c1ccc(O)c(CO)n1
inactive: all assays above
